Laboratory results from PubChem BioAssay (NCATS).
The list shows a part of the results. Inconclusive results are not listed. A number with no mark means an inactive call. Activity calls are given as the source filed them. Calls follow the shape of the dose curve; as a rule, active = well fitted cell-killing curve with a large enough effect; inconclusive = small, poorly fitted or top-dose-only effect, or effect the other way, or another doubt; inactive = no such curve, though single readings can be large or run the other way.

assay: qHTS screen for small molecules that inhibit ELG1-dependent DNA repair: Hit Confirmation with 5FU Viability (AID 624250); conditions: cell viability with 5-FU; series mostly up to 46.1 µM; activity change, negative = viability loss: at the top concentration
Source text: Cancer cells divide rapidly compared to normal cells in the body. During cell division, cancer cells need to duplicate their genome by DNA replication. The failure of genome duplication leads to cancer cells' death. Therefore, inhibitors of DNA replication could specifically kill cancer cells. Based on this concept, many chemotherapeutic agents were developed and have been used to treat cancer patients. However, there are a limited number of agents available in the clinical setting, and some of those that do exist have low efficacy and severe side effects. Therefore, if we can find the compounds that effectively block DNA replication either by directly damaging DNA or by inhibiting other cellular mechanisms, the options for cancer treatment will be broadened. With this in mind, we developed a quantitative high-throughput ELG1-luciferase reporter gene assay. Small molecules that specifically block ELG1 function in response to DNA damage can be identified by monitoring the suppression of luciferase activity. Since ELG1 defines a pathway for repairing DNA damage, agents blocking ELG1 function can be used to sensitize cancer cells to chemotherapeutic agents whose mechanism of action involves the induction of DNA damage.
NIH Molecular Libraries Probe Production Network [MLPCN]
NIH Chemical Genomics Center [NCGC]
Assay Provider: Kyungjae Myung, NHGRI, NIH
ELG1-luc HEK293T cells will be seeded in 1536-well plates at a density of 2,000 cells/well. Approximately 5 hours after plating, compounds will be added to the plate by pin tool transfer and 5-fluorouridine will be added by FRD dispenser (final concentration of 5-fluorouridine =10 µM). 16 hours following the addition of the compounds, cell viability will be measured using Cell Titer Glo.
% is scaled to controls: 0 for no effect and ±100 for the full control effect; potency is read from the fitted curve at half-maximal effect.

Row | Structure (SMILES) | activity change, negative = viability loss [%] | Potency
1 | NC(=O)c1sc2nc3c(c(-c4ccccc4)c2c1N)CCC3 | 15.6 | 
2 | COc1ccc(Nc2cc(=O)oc3ccccc23)cc1 | -7.76 | 
3 | O=C(C1CCCN(S(=O)(=O)c2ccccc2)C1)N1CCN(c2ccc(F)cc2)CC1 (stereo unspecified) | -2.54 | 
4 | COc1ccc(NS(=O)(=O)c2ccc(Oc3c(C#N)cccc3C#N)cc2)cc1 | 10.7 | 
5 | COc1ccc(S(=O)(=O)Nc2ccc3oc(C)c(C(C)=O)c3c2)cc1 | -1.98 | 
6 | CC(=O)c1c(C)n(-c2ccc(C)cc2)c2ccc(O)cc12 | -2.04 | 
7 | Clc1ccc2nc(-c3ccccc3)nc(C(Cl)Cl)c2c1 | -10.6 | 
8 | CCc1ccc(N(CC)c2ncnc3nc[nH]c23)cc1 | -3.52 | 
9 | OCCCNc1nccc(-c2cc(Nc3cccc(Cl)c3)ncn2)n1 | 6 | 
10 | COc1ccccc1C(=O)Nc1ccc(C)c(S(=O)(=O)N2CCCCC2)c1 | 1.7 | 
11 | CC(=O)[O][Sn]([c]1ccccc1)([c]1ccccc1)[c]1ccccc1 |  | 2810 nM (active)
12 | CC(C)(CNC(=O)c1ccc(Cl)c(S(=O)(=O)N2CCc3ccccc3C2)c1)N1CCOCC1 | -8.03 | 
13 | COc1cc(N)c(Cl)cc1C(=O)OCC(=O)c1ccc2c(c1)NC(=O)CO2 | -1.75 | 
14 | Cc1nnc(N/N=C/c2ccccn2)[nH]c1=O | -3.65 | 
15 | COc1ccc(CNc2ncnc3ccccc23)cc1 | -1.98 | 
16 | C[C@@H]1C[C@H]2CC[C@H](O2)[C@H](C)C(=O)O[C@@H](C)C[C@@H]2CC[C@@H](O2)[C@@H](C)C(=O)O[C@H](C)C[C@H]2CC[C@H](O2)[C@H](C)C(=O)O[C@@H](C)C[C@@H]2CC[C@@H](O2)[C@@H](C)C(=O)O1 | -10.2 | 
